Sampled rows, rich in hits. Any-hit rate of the full collection: about 2.8%.
PI4K2A inh: blocks human PI4K2A kinase activity; activity change, negative = inhibition, % at 76.9 µM; hit rate 0.13% among 420,000; AID 1346378; purified PI4K2A, ADP-Glo luminescence, 1 h; stronger effect = lower value; in the data active = activity change below about -50%; inconclusive = mostly about -30% to -49%;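 also: -100% = wells without enzyme as full effect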
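In this quantitative HTS, ADP production by PI4K2A was quantified luminescently after 1 h at ambient temperature; 100 microM adenosine served as plate-quality control.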
DRD3 antagonist: antagonists of human D3 dopamine receptor. D3R cells, DiscoveRx beta-arrestin luminescence, antagonist mode; stronger effect = lower value. hit rate 2.5% among 360,000. max response, negative = inhibition, %. P35462; in the data active = max response below about -50%; inconclusive = no clear call, values can overlap the other calls; also: % is scaled to controls: 0 for no effect and ±100 for the full control effect
Target sequence (P35462 whole entry, looked up): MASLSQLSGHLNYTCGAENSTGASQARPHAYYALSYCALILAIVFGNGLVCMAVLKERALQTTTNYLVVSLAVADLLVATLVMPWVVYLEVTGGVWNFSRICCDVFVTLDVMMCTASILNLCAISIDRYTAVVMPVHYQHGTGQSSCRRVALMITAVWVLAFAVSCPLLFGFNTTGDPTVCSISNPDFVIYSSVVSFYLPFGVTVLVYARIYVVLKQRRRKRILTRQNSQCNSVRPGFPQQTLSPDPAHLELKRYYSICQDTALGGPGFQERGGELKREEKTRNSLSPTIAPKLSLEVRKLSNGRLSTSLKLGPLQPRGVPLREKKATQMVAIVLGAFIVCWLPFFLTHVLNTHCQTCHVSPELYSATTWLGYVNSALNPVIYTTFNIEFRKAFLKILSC
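Cells plated overnight at 1500 cells/well, then exposed to library compounds with dopamine controls for 90 minutes at 37 degrees C. DiscoveRx reagent added for 30–60 minutes at room temperature; luminescence read, quantitative HTS format.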
LDHA block: LDHA (human) enzyme inhibition | purified LDHA, NADH/diaphorase-resazurin fluorescence; stronger effect = lower value | AID 1347041 | hit rate 0.15% among 480,000 | P00338 | activity change, % (values are at about 110 or 230 µM); in the data active = activity change below about -30%; inconclusive = mostly about -25% to -30%;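 also: plate controls were DMSO wells for no effect and wells without enzyme for full effect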
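Resorufin fluorescence (ex540/em590), read at 0 and 20 min after diaphorase/resazurin addition, reports the NADH left after a 5 min room-temperature reaction of 2 nM human LDH5 with 0.06 mM NADH and 0.2 mM pyruvate.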
DRD3 agonist: agonists of human D3 dopamine receptor | P35462 | D3R DiscoveRx beta-arrestin cells, luminescence, 90 min | max activation, % | hit rate 0.58% among 410,000; in the data active = max activation above about 30%; also: 0% is about no effect
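Cells at 1500/well, incubated overnight, then treated with pinned compounds (dopamine as control) for 90 min at 37 degrees C. DiscoveRx reagent added for 30 - 60 minutes at room temperature; luminescence read.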
RGS4 inh: human RGS4 inhibition; Transcreener GDP fluorescence polarization, RGS4-accelerated GTP hydrolysis; AID 504845; P49798; hit rate 0.039% among 390,000; Potency, µM (titrated, usually from 114 µM), without a hit: at the highest dose activity change, negative = inhibition, most hits filed as inhibitors; active = well fitted inhibition curve with a large enough effect; inconclusive = small, poorly fitted or top-dose-only effect; inactive = no such curve, though single readings can be large or run the other way; also: potency is read from the fitted curve at half-maximal effect; % is scaled to controls: 0 for no effect and ±100 for the full control effect; nearly all actives have a fitted effect of over 75% in size
Target sequence (P49798 whole entry, looked up): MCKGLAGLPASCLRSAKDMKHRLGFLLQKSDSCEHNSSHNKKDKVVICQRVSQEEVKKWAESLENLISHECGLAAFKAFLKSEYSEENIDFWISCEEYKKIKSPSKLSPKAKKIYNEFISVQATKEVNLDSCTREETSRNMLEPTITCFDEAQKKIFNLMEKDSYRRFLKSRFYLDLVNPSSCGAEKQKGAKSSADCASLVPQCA
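MLSMR compounds (23 nl, pin-transferred) preincubated 10 min at room temperature with a 500nM (2x) first reagent, then RGS4 at 900nM (2x) plus Transcreener GDP mix added; fluorescence polarization (620/688 nm) read before and after 90 min at 30 °C.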
pAkt inh: inhibitors of Akt phosphorylation | activity change, % for hits at 50 µM | AID 651550 | hit rate 0.32% among 360,000 | Neuro2A IGF-stimulated pAkt S473 HTRF, 20 min; stronger effect = lower value; in the data active = activity change below about -80%; inconclusive = mostly about -51% to -80%; also: % is scaled to controls: 0 for no effect and ±100 for the full control effect
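Neuro2A cells in DMEM with 0.5% FBS, overnight at 37 deg C, given compound at single 50 µM final, then IGF (6 nM final) for 20 min at 37 deg C. Lysed; phospho-Akt Ser473 by HTRF after 24 h, 665/615 ratio.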
Active calls of the source: *; i = inactive; ? = inconclusive; nt = no result given; [ ] = dose if it differs, or a comment.

SMILES | PI4K2A inh | DRD3 antagonist | LDHA block | DRD3 agonist | RGS4 inh | pAkt inh
Clc1ccc(-c2noc(-c3cc(-c4ccco4)n[nH]3)n2)cc1 | nt | nt | -1.9 | nt | nt | nt
CCCCCC(=O)N1C[C@@H](n2cc(-c3ccc(F)cc3)nn2)[C@H](O)C[C@@H]1c1ccc(C)cc1 | -2.9 | 15.9 | -34.1* | 3.9 | nt | i
O=C(N/N=C/c1cc([N+](=O)[O-])ccc1O)C12CC3CC(CC(C3)C1)C2 | 8.2 | -93.0* | -6.5 | -27.9 | 11.3% | i
Cc1ccc2nc(-c3ccc4ccccc4c3)cc(C(=O)O)c2c1 | nt | nt | 1.9 | nt | nt | nt
CN1CCN(C(=O)C2CCN(c3nn4cc(-c5ccc(F)cc5)nc4s3)CC2)CC1 | nt | nt | 3.8 | nt | nt | nt
Cc1nc(SCC(=O)NCCc2ccccc2)c2oc3ccccc3c2n1 | -1.2 | -3.4 | -3.8 | -3.5 | 15.7% | i
COCCCN1CCN(C2Cc3ccccc3Sc3ccc(Cl)cc32)CC1 (configuration not stated) | 0.1 | -96.5* | -1.1 | -17.2 | -31.7% | i
CCc1ccc(S(=O)(=O)N2CCN(C(=O)c3cc(C)on3)CC2)cc1 | nt | nt | 9.5 | nt | nt | nt
COc1ccc(/C=C/CN2CCN(CCc3ccccc3)C(CCO)C2)cc1 (configuration not stated) | 1.4 | -19.3 | -3.0 | -10.3 | ? | i
CCCCN(C(=O)CSc1nnc2ccccn12)c1c(N)n(Cc2ccccc2)c(=O)[nH]c1=O | -2.3 | -20.4 | -14.3 | -4.1 | 0.0% | i
COc1ccc(Br)cc1CN1CCN(C(=O)c2ccc(OC)c(OC)c2)CC1 | 1.8 | -20.2 | -22.1 | -17.5 | 21.9% | i
Oc1c(Br)cc(Br)cc1C=Nc1ccc2c(c1)OCO2 | -6.1 | -127.8* | 16.5 | 2.1 | -22.4% | i
N#Cc1nc(-c2ccccc2Cl)oc1NC1CC1 | nt | nt | -3.5 | nt | nt | nt
CCn1cc(C(=O)N[C@H](C(=O)NCCO)C(C)C)c(=O)c2cc3c(cc21)OCO3 | -3.5 | -15.3 | 6.1 | 50.7* | 2.5% | i
COc1cc(OC)c(OC)cc1CN1CCN(Cc2ccc(SC)cc2)CC1 | -0.7 | -25.9 | -30.4* | -8.5 | 16.9%[56.9 µM] | i
CSCCC(=O)N(C)CC1CCN(CCc2cccc(C(F)(F)F)c2)CC1 | -2.8 | -6.5 | -1.6 | -16.1 | -14.2% | i
O=C1/C(=C/c2ccccc2)CN(C(=O)CCN2CCOCC2)C/C1=C\c1ccccc1 | -24.5 | -77.2* | 0.4 | -19.3 | ? | i
COc1ccc(-c2cc(C(=O)O)[nH]n2)cc1OC | -73.0* | -20.9 | -2.4 | 0.8 | 2.7% | i
CCc1nnc(SCC(=O)N2CCc3ccccc32)n1CC | 6.8 | -15.3 | -3.9 | -7.9 | -1.0% | i
Fc1ccc(C(c2nnnn2Cc2cccs2)N2CCN(c3ccccc3)CC2)cc1 (configuration not stated) | -2.7 | 11.5 | -0.1 | -3.6 | 23.5% | i
COc1ccc(/C=C2/C(=O)N(c3cccc(F)c3)N=C2C)c(OC)c1 | -50.8* | -4.8 | -0.5 | 5.8 | -0.2% | i
Fc1ccc2c(c1)Sc1ccc(Cl)cc1CC2N1CCN(CCC2OCCO2)CC1 (configuration not stated) | 13.7 | -93.3* | -3.4 | -11.0 | 10.8% | i
O=C(COc1ccccc1F)Nc1nnc(SCc2cc(=O)n3ccccc3n2)s1 | -1.4 | nt | -6.2 | 0.7 | -2.1% | nt
CC(C)(CN1CCNCC1)NS(=O)(=O)c1ccc(Cl)cc1 | 1.5 | -95.0* | -4.3 | -23.3 | 20.0% | i
COC(=O)COc1ccc2occ(C(C)=O)c2c1 | 0.1 | -105.4* | 3.5 | -8.1 | 3.8% | i
SMILES | PI4K2A inh | DRD3 antagonist | LDHA block | DRD3 agonist | RGS4 inh | pAkt inh
COc1cc([N+](=O)[O-])cc(/C=N/NC(=O)C(C)Nc2cccc(C)c2)c1O (configuration not stated) | 3.1 | -54.8* | 4.7 | -19.5 | 6.7% | i
CC(C)COc1ccc(C(=O)CCN2CCCCC2)cc1 | 12.3 | -16.2 | -7.6 | -18.1 | -109.0% | i
COc1ccc(Br)cc1CN1CCN(Cc2c[nH]c3ccccc23)CC1 | -4.7 | -89.9* | -16.9 | -49.5 | -26.2% | i
Cc1ccc(-c2nc(C(Cl)Cl)c3ccccc3n2)cc1 | -1.4 | -60.0* | -2.1 | -16.7 | -12.6% | i
Cc1nn(Cc2ccc(F)cc2)c2sc(C(=O)Nc3nccs3)cc12 | -6.0 | ? | -4.9 | 8.1 | 13.8% | i
CC(=O)c1sc(NC(=O)C(C)C)nc1C | -0.1 | -26.8 | -4.8 | -3.2 | -12.4% | i
CCCNC(=O)CNC(=O)c1cc(=O)[nH]c2ccccc12 | nt | nt | -4.5 | nt | nt | nt
CCCCn1c(=O)[nH]c(=O)c2c1nc(CSc1nnnn1-c1ccc(C)cc1C)n2CCC | nt | nt | -6.7 | nt | nt | nt
COc1ccc(/C=C(/C(=O)c2ccccc2)c2nc3ccccc3s2)cc1O | nt | nt | 6.0 | nt | nt | nt
C=CCn1c(SCc2c(C)noc2C)nc2cc(C(=O)O)ccc2c1=O | -3.3 | 8.5 | -1.4 | 35.6* | -12.4% | i
CCCC(=O)N1CCN(S(=O)(=O)c2cc3c(cc2Cl)NC(=O)CO3)CC1 | nt | nt | 0.6 | nt | nt | nt
CCOC(=O)CC(NC(=O)CCc1c(C)nc2c(-c3ccccc3)c(C)nn2c1C)c1ccc(OC(C)C)cc1 (configuration not stated) | -9.8 | nt | -2.8 | 36.3* | -0.9% | nt
CCN(C(=O)CSc1nnc2ccccn12)c1c(N)n(Cc2ccccc2)c(=O)[nH]c1=O | -0.2 | 9.8 | -4.5 | 30.5* | -29.3% | i
COc1ccc(CCNC(=O)CCN2C(=O)COc3ccc(C)cc32)cc1OC | -4.6 | -65.1* | 2.5 | -3.2 | 4.5% | i
Clc1cccc2c1Sc1ccccc1CC2N1CCNCC1 (configuration not stated) | 3.4 | -54.9* | -9.8 | -36.0 | -20.2% | i
Cc1cc(C)nc(SCc2nc3cc(NC(=O)c4ccc(F)c(Cl)c4)ccc3n2C)n1 | nt | nt | -7.1 | nt | nt | nt
O=C(NC1CC1)c1ccccc1NS(=O)(=O)c1ccc(Cl)cc1C(F)(F)F | nt | nt | -1.6 | nt | nt | nt
CCCCCCn1c(SCCCCC)nc2c1c(=O)[nH]c(=O)n2C | nt | nt | -3.2 | nt | nt | nt
NC(=S)c1ccc[n+]([C@@H]2O[C@@H](COP(=O)([O-])OP(=O)(O)OC[C@H]3O[C@@H](n4cnc5c(N)ncnc54)[C@H](OP(=O)(O)O)[C@@H]3O)C(O)C2O)c1 (some centres not stated) | -3.8 | nt | nt | nt | 26.7µM* | nt
O=C1NC[C@@H](CCCCN2C[C@H](Cc3ccc(O)cc3)N(CCC3CCCCC3)C(=O)C2=O)N(CC2CCCCC2)C1=O | -3.5 | -62.9* | 3.3 | -16.4 | nt | i
CCOc1ccccc1C(=O)NC1CCN(Cc2ccccc2)CC1 | 3.6 | -72.8* | 2.2 | -11.3 | -21.6% | i
Cc1ccc(C(=O)NCC(=O)NCCSc2ccc(Br)cc2)cc1 | 1.7 | -56.7* | -7.6 | -13.4 | -6.2% | i
C/C(=N/Nc1cc(C)c2ccccc2n1)c1ccc([N+](=O)[O-])cc1 | nt | nt | -2.9 | nt | nt | nt
Cn1cc(CN2CCCC(C(=O)Nc3cccc(-c4cc5ccccc5[nH]4)c3)C2)cn1 (configuration not stated) | -2.8 | -68.4* | -2.8 | -6.7 | -7.7% | i
CC(C)CC(=O)N1CCC(N2CCCCCC2)CC1 | nt | nt | -1.6 | nt | nt | nt
COc1ccc2c(c1)CC/C(=C/c1ccccn1)C2=O | 3.3 | -24.0 | -8.3 | -8.8 | -11.0% | i

Screens from PubChem BioAssay.
